For 6 molecules, composite z-score and z-score results are on record in PubChem BioAssay.

Calls of active or inactive are those of the source. Unless noted, the rule behind the calls is not given here.

The nature of experiment [1]: anti-His antibody binders, primary screen, artefact control for SMM control protein annotation, biochemical, small-molecule microarray, 635 nm fluorescence (AID 1128).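 Note: score merges feature fluorescence with signal-to-noise for each printed compound spot.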 Particulars: anti-His Alexa647 antibody binding, higher = more signal.
Experiment [2] relates to Human papillomavirus type 1a E7 protein (residues 1-88). Briefly: HPV1a E7 small-molecule binders, primary screen, biochemical, small-molecule microarray, residues 1-88, 635 nm (AID 1129). Particulars: small-molecule microarray binding, fluorescence 635 nm; higher = more signal.
In experiment [3] the target is Focal adhesion kinase 1 (Homo sapiens) (UniProt Q05397). Briefly: small-molecule microarray binders of FAK, primary screen, biochemical, 635/667 nm fluorescence, BSA, DTT (AID 1130).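 Note: composite of spot emission at 667 nm and signal to noise over triplicate slides.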 The note with it: PTK2 binding, 635 nm fluorescence, higher = more signal.
For experiment [4], the system named is Fibrinogen (Alexa647-labelled). In words: fibrinogen binders on compound microarrays, profiling panel, artefact control for SMM control-protein annotation, biochemical, small-molecule microarray, 635/667 nm fluorescence (AID 1131).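 Note: z-score merges 667 nm fluorescence with per-spot signal-to-noise over triplicate slides.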 The note with it: fibrinogen-A647 binding fluorescence, higher = more signal.
The target in experiment [5] is Follistatin (Homo sapiens) (UniProt P19883). Briefly: follistatin binders on small-molecule microarrays, primary screen, biochemical, small-molecule microarray, 635/667 nm fluorescence (AID 1132). The note with it: FST binding, 635 nm fluorescence, higher = more signal.
Experiment [6] has as its target Fibroblast growth factor 2 (Homo sapiens) (UniProt P09038). Briefly: FGF2 binders on small-molecule microarrays, primary screen, biochemical, small-molecule microarray, 635/667 nm fluorescence (AID 1133). The note with it: small-molecule microarray binding, FGF2, fluorescence 635/667; higher = more signal.
Experiment [7] in a line: mitochondrial membrane potential change in A549 cells, profiling panel, cell-based, JC-1 fluorescence, basal, 24 h, 100 nL (AID 1138).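 Note: A549 lung adenocarcinoma cells under basal conditions with no added stimulus; test concentration not given here.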 Particulars: higher = more signal.
The next experiment has as its system Lefty1. Briefly: Lefty1 binders on small-molecule microarrays, primary screen, biochemical, small-molecule microarray, 635/667 nm fluorescence (AID 1139). The note with it: small-molecule microarray binding, fluorescence 635/667; higher = more signal.
In experiment [8] the test system is wheat germ agglutinin (Triticum aestivum), Alexa647-labelled. Briefly: wheat germ agglutinin binders on compound microarrays, profiling panel, artefact control for SMM control-protein annotation, biochemical, small-molecule microarray, 635/667 nm fluorescence (AID 1140).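 Note: score merges 667 nm feature emission with signal to noise over triplicate slides.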 The note with it: WGA-A647 binding, 635 nm fluorescence, higher = more signal.
For experiment [9], the target named is Luciferin 4-monooxygenase (Photinus pyralis) (UniProt P08659). In words: firefly luciferase enzyme inhibitors, primary screen, biochemical, luminescence, purified enzyme, 2006 set (AID 1141).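 Note: cell-free assay with purified firefly luciferase at 100 ng per well in PBS; test concentration not given here.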 Particulars: SteadyGlo luminescence, 30 min, higher = more signal, called active from +8 up or from −8 down.
Experiment [10] relates to Wnt5a (protein binding on small-molecule microarray). In words: Wnt5a binders on small-molecule microarray, primary screen, biophysical, 635/667 nm fluorescence (AID 1142).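 Note: fluorescence read at 667 nm with signal to noise per printed feature.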 Particulars: 635 nm fluorescence, higher = more signal.
Experiment [11] can be described thus: cell viability in Huh7 cells, primary screen, cytotoxicity control for HCV replication inhibitor project, CellTiter-Glo luminescence, basal, 48 h (AID 1143).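 Note: Huh7 hepatoma cells carrying a hepatitis C replication reporter with no stimulus; test concentration not given here.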 The note with it: Huh7 HCV replicon, higher = more signal, called active from +8 up or from −8 down. (In ATP-based viability assays light output follows the ATP content of the culture.)
The nature of experiment [12]: P. aeruginosa biofilm formation inhibitors, primary screen, PAO1 strain, BacTiter-Glo luminescence, LB-PBS (AID 1144). The note with it: 12 h, higher = more signal.
Experiment [13] can be described thus: CREB reporter modulators without forskolin, primary screen, cell-based, PC12, CRE-LacZ reporter, unstimulated (AID 1145). The note with it: no forskolin, luminescence, 4.5 h, higher = more signal, called active from +8 up or from −8 down.
Experiment [14] can be described thus: CREB reporter modulators under forskolin, primary screen, cell-based, PC12, CRE-LacZ reporter, forskolin-stimulated (AID 1146).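 Note: PC12 cells with 6xCRE LacZ reporter stimulated by forskolin 10 µM; beta-galactosidase reporter signal reflecting CREB driven transcription.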 Particulars: luminescence, 4.5 h, higher = more signal, called active from +8 up or from −8 down.
The target of experiment [15] is Streptavidin (Streptomyces avidinii) (UniProt P22629). Briefly: streptavidin binders on small-molecule microarray, primary screen, artefact control for SMM compound annotation, biophysical, 635/667 nm fluorescence (AID 1147).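 Note: signal reflects streptavidin binding to arrayed compounds as a control protein.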 The note with it: streptavidin binding, higher = more signal.
The nature of experiment [16]: small-molecule binders of probe aInhba, primary screen, biochemical, small-molecule microarray, 635/667 nm fluorescence (AID 1148).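 Note: score merges 667nm spot fluorescence with signal-to-noise for antibody binding to printed compounds.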 The note with it: higher = more signal.
The target in experiment [17] is Torsin-1A (Homo sapiens) (UniProt O14656). In words: torsin A binders from cell lysate, primary screen, small-molecule microarray, wild-type, 635/667 nm (AID 1149). The note with it: COS7 hTOR1A-WT lysate, 635 nm fluorescence, higher = more signal.
Experiment [18] has the same target. In words: small-molecule binders of mutant TOR1A in lysate, primary screen, cell lysate, small-molecule microarray, COS7 lysate, 635/667 nm fluorescence (AID 1150).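 Note: score pools 667 nm emission and signal to noise measuring lysate protein binding.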 Particulars: COS7 hTOR1A mutant lysate, 635 nm fluorescence, higher = more signal.
For experiment [19], the system named is Sonic hedgehog protein (Shh). In words: small-molecule binders of Shh protein, primary screen, biochemical, small-molecule microarray, 635/667 nm fluorescence (AID 1151).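 Note: Shh protein binding to compounds spotted on small-molecule microarray slides; score combines spot fluorescence intensity with signal-to-noise across triplicate slides.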 The note with it: small-molecule microarray binding, 635 nm fluorescence; higher = more signal.

Sequence of Focal adhesion kinase 1 (Homo sapiens) (Q05397 whole entry, looked up): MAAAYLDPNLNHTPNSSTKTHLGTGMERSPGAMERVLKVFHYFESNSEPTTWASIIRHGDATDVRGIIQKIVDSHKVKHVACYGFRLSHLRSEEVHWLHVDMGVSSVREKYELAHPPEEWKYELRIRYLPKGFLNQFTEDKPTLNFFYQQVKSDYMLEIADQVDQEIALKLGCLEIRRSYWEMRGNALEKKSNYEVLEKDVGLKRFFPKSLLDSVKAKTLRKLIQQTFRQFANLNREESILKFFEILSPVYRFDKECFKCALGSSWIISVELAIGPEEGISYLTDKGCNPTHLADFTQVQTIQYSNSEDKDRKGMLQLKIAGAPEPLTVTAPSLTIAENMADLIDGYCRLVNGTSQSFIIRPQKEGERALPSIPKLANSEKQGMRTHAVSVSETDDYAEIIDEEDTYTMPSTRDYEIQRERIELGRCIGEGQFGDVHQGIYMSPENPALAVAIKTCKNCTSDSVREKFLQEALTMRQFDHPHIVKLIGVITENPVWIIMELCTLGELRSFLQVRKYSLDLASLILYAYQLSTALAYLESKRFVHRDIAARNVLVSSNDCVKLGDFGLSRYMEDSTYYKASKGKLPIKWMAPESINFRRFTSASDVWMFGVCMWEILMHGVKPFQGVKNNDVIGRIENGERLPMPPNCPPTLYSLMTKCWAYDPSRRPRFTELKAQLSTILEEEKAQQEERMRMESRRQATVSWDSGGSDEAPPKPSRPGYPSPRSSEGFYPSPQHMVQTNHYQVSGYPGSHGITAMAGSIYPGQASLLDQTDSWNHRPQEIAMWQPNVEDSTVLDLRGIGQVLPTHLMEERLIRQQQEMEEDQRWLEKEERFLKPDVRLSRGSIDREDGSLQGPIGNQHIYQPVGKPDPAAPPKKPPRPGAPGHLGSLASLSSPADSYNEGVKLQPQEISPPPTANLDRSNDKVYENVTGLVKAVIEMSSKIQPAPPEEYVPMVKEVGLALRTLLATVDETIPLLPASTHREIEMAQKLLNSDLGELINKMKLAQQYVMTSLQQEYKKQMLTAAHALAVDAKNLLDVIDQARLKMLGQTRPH
Sequence of Follistatin (Homo sapiens) (P19883 whole entry, looked up): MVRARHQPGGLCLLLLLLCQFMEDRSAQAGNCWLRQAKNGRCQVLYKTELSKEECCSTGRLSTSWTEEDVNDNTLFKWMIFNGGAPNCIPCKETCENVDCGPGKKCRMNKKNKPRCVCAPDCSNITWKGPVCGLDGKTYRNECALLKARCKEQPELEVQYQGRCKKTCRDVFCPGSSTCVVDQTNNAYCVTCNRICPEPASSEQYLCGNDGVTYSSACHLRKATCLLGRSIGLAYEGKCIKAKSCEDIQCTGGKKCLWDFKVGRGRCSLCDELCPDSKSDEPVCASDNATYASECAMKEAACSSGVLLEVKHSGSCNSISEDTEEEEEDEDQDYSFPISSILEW
Sequence of Streptavidin (Streptomyces avidinii) (P22629 whole entry, looked up): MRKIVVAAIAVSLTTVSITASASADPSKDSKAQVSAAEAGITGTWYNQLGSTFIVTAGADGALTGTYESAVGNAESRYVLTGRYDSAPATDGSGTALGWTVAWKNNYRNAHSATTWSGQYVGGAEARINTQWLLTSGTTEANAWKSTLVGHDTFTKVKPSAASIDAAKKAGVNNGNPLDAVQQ
Sequence of Torsin-1A (Homo sapiens) (O14656 whole entry, looked up): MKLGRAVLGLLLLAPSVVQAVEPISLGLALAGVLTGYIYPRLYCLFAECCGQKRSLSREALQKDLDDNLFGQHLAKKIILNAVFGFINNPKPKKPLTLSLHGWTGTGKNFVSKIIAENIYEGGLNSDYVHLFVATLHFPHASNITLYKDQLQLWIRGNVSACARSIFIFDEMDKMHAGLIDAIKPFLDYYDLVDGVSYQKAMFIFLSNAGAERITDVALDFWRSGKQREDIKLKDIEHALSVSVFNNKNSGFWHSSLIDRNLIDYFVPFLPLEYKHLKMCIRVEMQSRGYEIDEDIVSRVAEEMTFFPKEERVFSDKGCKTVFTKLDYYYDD
Sequence of Luciferin 4-monooxygenase (Photinus pyralis) (P08659 whole entry, looked up): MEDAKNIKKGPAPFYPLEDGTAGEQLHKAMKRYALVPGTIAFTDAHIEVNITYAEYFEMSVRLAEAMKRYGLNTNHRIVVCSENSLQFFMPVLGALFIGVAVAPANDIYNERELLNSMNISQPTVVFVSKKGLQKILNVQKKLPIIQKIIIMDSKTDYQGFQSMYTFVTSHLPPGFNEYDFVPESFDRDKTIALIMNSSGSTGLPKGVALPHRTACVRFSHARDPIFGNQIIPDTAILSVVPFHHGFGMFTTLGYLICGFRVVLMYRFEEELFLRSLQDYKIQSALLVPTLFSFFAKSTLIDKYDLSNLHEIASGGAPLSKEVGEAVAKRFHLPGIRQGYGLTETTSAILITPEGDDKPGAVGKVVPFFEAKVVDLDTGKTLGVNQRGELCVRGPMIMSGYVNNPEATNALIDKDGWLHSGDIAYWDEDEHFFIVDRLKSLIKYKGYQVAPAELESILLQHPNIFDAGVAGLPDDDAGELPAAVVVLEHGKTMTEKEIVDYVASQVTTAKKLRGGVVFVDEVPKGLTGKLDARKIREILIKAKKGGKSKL
Sequence of Fibroblast growth factor 2 (Homo sapiens) (P09038 whole entry, looked up): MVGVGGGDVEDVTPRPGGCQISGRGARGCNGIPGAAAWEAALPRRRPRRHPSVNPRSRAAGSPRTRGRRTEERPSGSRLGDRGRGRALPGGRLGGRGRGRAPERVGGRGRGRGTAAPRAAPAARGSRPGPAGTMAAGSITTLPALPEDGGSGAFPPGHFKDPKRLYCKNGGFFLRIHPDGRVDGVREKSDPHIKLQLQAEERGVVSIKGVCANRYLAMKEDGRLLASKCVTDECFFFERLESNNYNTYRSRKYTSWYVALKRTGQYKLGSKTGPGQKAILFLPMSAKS

Consider `CCOC(=O)[C@H](Cc1ccccc1)NC(=O)CCC1CC(OC(=O)NCCc2ccc(F)cc2)CC2(CCCC(COC(=O)NCCCN3CCCC3=O)O2)O1` (stereo not given in full), for which the composite z-score in experiment [1] worked out at 0.688; in experiment [2], 0.902; in [3], 0.494; in [4], 0.552; in experiment [5] it was 0.578; in [6], 0.37. For the same molecule, the composite z-score in the experiment on Lefty1 is 0.461; in [8], 0.374; in [10], 0.126; in experiment [15] it was 0.625; in [16], -0.206; with Torsin-1A (Homo sapiens) [17], 0.144. Moreover, the composite z-score with Torsin-1A (Homo sapiens) [18] was 0.321; in experiment [19] it was 0.733. Also, the z-score in experiment [7] is 0.837; in experiment [9] it was -0.241 (inactive); in [11] it was -1.04 (inactive); in [12], -1.68 (inactive); in [13], -0.165 (inactive); in [14], 0.0137 (inactive).
For `CCCNC(=O)OC[C@H]1O[C@H](c2ccccc2)C=C[C@@H]1Oc1ccc(OC)cc1`, the composite z-score is 0.98 in [1]; 0.0455 in [2]; -0.0038 in experiment [3]; 0.25 in [4]; -0.143 in [5]; -0.179 in experiment [6]. The composite z-score in the experiment on Lefty1 was 0.212; in [8], -0.114; in [10], -0.0663; in [15], 1.48; in [16] it was -0.0719; with Torsin-1A (Homo sapiens) [17], -0.131. Besides, the composite z-score in the experiment with Torsin-1A (Homo sapiens) [18] is 0.144; in [19] it was 0.0199. Also, the z-score in experiment [7] was -0.388; in experiment [9], -0.533 (inactive); in [11], -0.234 (inactive); in [12] it was 0.404 (inactive); in [13], 0.735 (inactive); in experiment [14], -0.353 (inactive).
Turning to `CO[C@H]1COC(=O)[C@@H](C)COC(=O)[C@@H](OCc2ccccc2)C=C[C@@H]1C`, the composite z-score in experiment [1] is -0.328; in experiment [2], -0.869; in experiment [3] it was 0.106; in experiment [4] it was -0.648; in experiment [5], -0.17; in experiment [6], 0.193. Moreover, the composite z-score with Lefty1 was 0.0823; in experiment [8] it was -1.08; in experiment [10] it was 0.007; in [15] it was -0.136; in experiment [16], -0.016; in the experiment with Torsin-1A (Homo sapiens) [17], 0.743. Moreover, the composite z-score is -0.253 with Torsin-1A (Homo sapiens) [18] and 0.214 in [19]. The z-score in [7] is 0.651; in [9], -0.415 (inactive); in experiment [11] it was -0.0174 (inactive); in experiment [12], 0.304 (inactive); in experiment [13], -0.0293 (inactive); in experiment [14], -0.803 (inactive).
With `CCOC(=O)[C@H](Cc1ccccc1)NC(=O)CCC1CC(OC(=O)NCc2cccc3ccccc23)CC2(CCCC(COC(=O)NCC(c3ccccc3)c3ccccc3)O2)O1` (stereo not given in full), the composite z-score in [1] was 1.06; in [2], 0.455; in experiment [3], 0.384; in [4] it was 0.853; in experiment [5] it was 0.411; in [6], 0.39. The composite z-score in the experiment on Lefty1 was 0.589; in experiment [8], -0.0722; in experiment [10], 0.177; in experiment [15], 0.164; in experiment [16], -0.154; in the experiment with Torsin-1A (Homo sapiens) [17] it was 0.45. Also, the composite z-score is 0.0748 with Torsin-1A (Homo sapiens) [18] and 0.613 in experiment [19]. Besides, the z-score in experiment [7] was -0.243; in experiment [9], 0.611 (inactive); in [11] it was -1.43 (inactive); in experiment [12], -0.873 (inactive); in experiment [13] it was 0.286 (inactive); in [14], 0.155 (inactive).
Consider `CO[C@@H]1COC(=O)[C@@H]2CCCN2C(=O)[C@@H](C)COC(=O)CC=C[C@H]1C`, for which the composite z-score in experiment [1] is 0.408; in experiment [2], 0.923; in [3], -0.194; in [4], 0.527; in experiment [5], 0.365; in [6] it was 1.51. The composite z-score with Lefty1 was 1.01; in experiment [8] it was -0.0639; in experiment [10], 0.667; in experiment [15] it was 0.119; in experiment [16], -0.0427; with Torsin-1A (Homo sapiens) [17] it was 0.826. For the same molecule, the composite z-score was 0.962 with Torsin-1A (Homo sapiens) [18] and 0.895 in [19]. Moreover, the z-score in experiment [7] was -0.84; in experiment [9], 1.48 (inactive); in experiment [11], -0.193 (inactive); in experiment [12], -1.09 (inactive); in [13] it was 1.03 (inactive); in experiment [14], 0.828 (inactive).
Consider `CO[C@H]1COC(=O)[C@@H]2CCCN2C(=O)CC=C[C@@H](C)[C@H](OC)COC(=O)[C@@H](OCc2ccccc2)C=C[C@@H]1C`, for which the composite z-score in [1] was -0.228; in experiment [2], -1.15; in experiment [3], 0.0122; in experiment [4], -0.557; in [5] it was 1.27; in experiment [6], 1.02. For the same molecule, the composite z-score was 1.5 in the experiment on Lefty1; -0.83 in experiment [8]; -0.0628 in [10]; -0.0601 in experiment [15]; -0.407 in [16]; 1.32 in the experiment with Torsin-1A (Homo sapiens) [17]. Moreover, the composite z-score was 0.855 with Torsin-1A (Homo sapiens) [18] and 1.89 in experiment [19]. The z-score is 0.0486 in [7]; 0.168 (inactive) in experiment [9]; -3.36 (inactive) in experiment [11]; -0.576 (inactive) in [12]; 1.15 (inactive) in experiment [13]; -0.166 (inactive) in [14].
